Assay results published in the supplement of paper PMC12669032.

How the values were obtained:
Test in all cases: growth AUC relative to DMSO control (median of replicates) (fraction); higher = more growth (less inhibition), active = hit call of the paper
Details in all cases: 20 µM; 24 h;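 active = AUC reduced over 20% with Padj below 0.05 in at least 2 of 3 replicates; inactive = otherwise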
Coprococcus comes = test system: Coprococcus comes
Summary of the method: (§1)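 For each compound at 20 µM (1% DMSO), gut bacterial monocultures seeded at OD600 0.05 grew anaerobically in mGAM at 37 °C in round-bottom 96-well plates. Hourly OD600 readings over 24 h gave growth curves whose minimum OD was set to 0. Area under these curves was normalised to the plate median of solvent-only wells, or to row and column medians on the industrial chemical plate. Values are medians of three biological replicates grown on separate days.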

Escherichia coli ED1a = test system: Escherichia coli ED1a
Summary of the method: as §1

Escherichia coli IAI1 = test system: Escherichia coli IAI1
Summary of the method: as §1

Eubacterium rectale = test system: Eubacterium rectale
Summary of the method: as §1

[1] = test system: Fusobacterium nucleatum subsp. animalis
Summary of the method: as §1

Lactobacillus gasseri = test system: Lactobacillus gasseri
Summary of the method: as §1

Lactobacillus paracasei = test system: Lactobacillus paracasei
Summary of the method: as §1

Odoribacter splanchnicus = test system: Odoribacter splanchnicus
Summary of the method: as §1

[2] = test system: Parabacteroides distasonis
Summary of the method: as §1

Parabacteroides merdae = test system: Parabacteroides merdae
Summary of the method: as §1

Measured: growth AUC

NC1=C(Cl)C(=O)c2ccccc2C1=O
active: [2] 0.528
inactive: Coprococcus comes 1 | Escherichia coli ED1a 0.896 | Escherichia coli IAI1 0.804 | Eubacterium rectale 1.19 | [1] 1.25 | Lactobacillus gasseri 0.863 | Lactobacillus paracasei 0.995 | Odoribacter splanchnicus 0.876 | Parabacteroides merdae 0.88

COc1nc(NC(=O)NS(=O)(=O)c2ccccc2C(F)(F)F)nc(C(F)(F)F)n1
inactive: Coprococcus comes 1.01 | Escherichia coli ED1a 0.99 | Escherichia coli IAI1 1 | Eubacterium rectale 0.979 | [1] 0.988 | Lactobacillus gasseri 0.899 | Lactobacillus paracasei 0.986 | Odoribacter splanchnicus 1.06 | [2] 0.996 | Parabacteroides merdae 0.964

FC(F)(F)c1cccc(C(c2ccccc2)(c2ccccc2)n2cncn2)c1
active: Eubacterium rectale 0.646 | Parabacteroides merdae 0.619
inactive: Coprococcus comes 0.713 | Escherichia coli ED1a 0.975 | Escherichia coli IAI1 0.959 | [1] 0.899 | Lactobacillus gasseri 0.851 | Lactobacillus paracasei 1.11 | Odoribacter splanchnicus 1.03 | [2] 0.842

O=C(O)C1(C(=O)Nc2ccc(Cl)cc2Cl)CC1
inactive: Coprococcus comes 1.01 | Escherichia coli ED1a 1.02 | Escherichia coli IAI1 1.02 | Eubacterium rectale 0.98 | [1] 1.03 | Lactobacillus gasseri 0.955 | Lactobacillus paracasei 0.999 | Odoribacter splanchnicus 0.994 | [2] 0.909 | Parabacteroides merdae 1.01

O=C=NC1CCC(CC2CCC(N=C=O)CC2)CC1 (stereo not given)
inactive: Coprococcus comes 1.08 | Escherichia coli ED1a 1.02 | Escherichia coli IAI1 1.03 | Eubacterium rectale 0.973 | [1] 1.05 | Lactobacillus gasseri 0.921 | Lactobacillus paracasei 1.12 | Odoribacter splanchnicus 1.06 | [2] 1 | Parabacteroides merdae 1.02

CCOC(=O)C1CC(=O)C(=C(O)C2CC2)C(=O)C1 (stereo not given)
inactive: Coprococcus comes 1.02 | Escherichia coli ED1a 0.972 | Escherichia coli IAI1 1.01 | Eubacterium rectale 0.961 | [1] 1.01 | Lactobacillus gasseri 1.01 | Lactobacillus paracasei 0.937 | Odoribacter splanchnicus 0.976 | [2] 0.984 | Parabacteroides merdae 1.03

CCOc1nc(F)cc2nc(S(=O)(=O)Nc3c(Cl)cccc3C(=O)OC)nn12
inactive: Coprococcus comes 0.984 | Escherichia coli ED1a 0.991 | Escherichia coli IAI1 1.01 | Eubacterium rectale 0.967 | [1] 0.995 | Lactobacillus gasseri 1.01 | Lactobacillus paracasei 1.06 | Odoribacter splanchnicus 1.04 | [2] 1.05 | Parabacteroides merdae 1.02

O=[N+]([O-])c1ccc(Oc2c(Cl)cc(Cl)cc2Cl)cc1
active: [2] 0.623
inactive: Coprococcus comes 0.95 | Escherichia coli ED1a 1.01 | Escherichia coli IAI1 1.03 | Eubacterium rectale 1.02 | [1] 1.05 | Lactobacillus gasseri 0.874 | Lactobacillus paracasei 1.05 | Odoribacter splanchnicus 1.03 | Parabacteroides merdae 0.899

CCCCCCCC/C=C\CCCCCCCC(N)=O
inactive: Coprococcus comes 0.869 | Escherichia coli ED1a 0.991 | Escherichia coli IAI1 0.953 | Eubacterium rectale 1.14 | [1] 1.02 | Lactobacillus gasseri 0.962 | Lactobacillus paracasei 1.02 | Odoribacter splanchnicus 1.04 | [2] 0.96 | Parabacteroides merdae 0.955

Cc1ccc2c(c1)[C@H](Nc1nc(N)nc(C(C)F)n1)[C@@H](C)C2 (stereo not given in full)
inactive: Coprococcus comes 0.968 | Escherichia coli ED1a 1.03 | Escherichia coli IAI1 1.02 | Eubacterium rectale 0.91 | [1] 0.857 | Lactobacillus gasseri 0.982 | Lactobacillus paracasei 0.986 | Odoribacter splanchnicus 0.902 | [2] 1.09 | Parabacteroides merdae 0.972

COc1ccccc1C(=O)NS(=O)(=O)c1ccc(C(=O)NC2CC2)cc1
inactive: Coprococcus comes 0.995 | Escherichia coli ED1a 1.03 | Escherichia coli IAI1 1.02 | Eubacterium rectale 0.97 | [1] 1.01 | Lactobacillus gasseri 1.21 | Lactobacillus paracasei 1 | Odoribacter splanchnicus 0.989 | [2] 1.03 | Parabacteroides merdae 1.01

CC1=C(c2ccccc2)C(=O)N(C(C)(C)c2cc(Cl)cc(Cl)c2)CO1
inactive: Coprococcus comes 0.972 | Escherichia coli ED1a 1.01 | Escherichia coli IAI1 0.987 | Eubacterium rectale 0.982 | [1] 0.935 | Lactobacillus gasseri 1.01 | Lactobacillus paracasei 1.04 | Odoribacter splanchnicus 0.972 | Parabacteroides merdae 0.811
active: [2] 0.732

CC1CN(C2CCCCCCCCCCC2)CC(C)O1 (mixture of isomers)
inactive: Coprococcus comes 0.992 | Escherichia coli ED1a 0.994 | Escherichia coli IAI1 0.971 | Eubacterium rectale 1.23 | [1] 0.955 | Lactobacillus gasseri 0.926 | Lactobacillus paracasei 1.02 | Odoribacter splanchnicus 1.14 | [2] 1.02 | Parabacteroides merdae 0.97

CCOC(=O)CSc1nc(C(C)(C)C)nn1C(=O)N(C)C
inactive: Coprococcus comes 0.985 | Escherichia coli ED1a 0.961 | Escherichia coli IAI1 0.947 | Eubacterium rectale 1.05 | [1] 0.918 | Lactobacillus gasseri 0.91 | Lactobacillus paracasei 0.956 | Odoribacter splanchnicus 0.948 | [2] 0.896 | Parabacteroides merdae 0.947

FC(F)(F)/N=C1\SC(=Nc2ccccc2)N(c2ccccc2)\C1=N\C(F)(F)F
inactive: Coprococcus comes 0.983 | Escherichia coli ED1a 0.962 | Escherichia coli IAI1 0.96 | Eubacterium rectale 1.3 | [1] 0.653 | Lactobacillus gasseri 0.903 | Lactobacillus paracasei 1.09 | Odoribacter splanchnicus 1.13 | [2] 0.949 | Parabacteroides merdae 0.908

COc1cc(OC)nc(NC(=O)NS(=O)(=O)c2c(-c3nnn(C)n3)cnn2C)n1
inactive: Coprococcus comes 1.01 | Escherichia coli ED1a 1.01 | Escherichia coli IAI1 0.988 | Eubacterium rectale 1.1 | [1] 1.02 | Lactobacillus gasseri 0.873 | Lactobacillus paracasei 1.04 | Odoribacter splanchnicus 1.03 | [2] 0.845 | Parabacteroides merdae 1.03

CC(C)(C)[C@@H](O)[C@@H](Cc1ccc(Cl)cc1)n1cncn1 (mixture of isomers)
inactive: Coprococcus comes 0.994 | Escherichia coli ED1a 1 | Escherichia coli IAI1 0.986 | Eubacterium rectale 1.02 | [1] 0.975 | Lactobacillus gasseri 0.913 | Lactobacillus paracasei 0.954 | Odoribacter splanchnicus 1.13 | [2] 0.983 | Parabacteroides merdae 0.911

CNC(=O)/C(=N/OC)c1ccccc1CO/N=C(C)/C(=N/OC)C(/C)=N/OC
inactive: Coprococcus comes 1.01 | Escherichia coli ED1a 1.01 | Escherichia coli IAI1 1.05 | Eubacterium rectale 0.928 | [1] 0.91 | Lactobacillus gasseri 1.16 | Lactobacillus paracasei 0.998 | Odoribacter splanchnicus 0.989 | [2] 0.997 | Parabacteroides merdae 0.976

c1cc2ccc3ccc4ccc5cccc6c(c1)c2c3c4c56
inactive: Coprococcus comes 1.01 | Escherichia coli ED1a 1.04 | Escherichia coli IAI1 1.01 | Eubacterium rectale 0.999 | [1] 0.946 | Lactobacillus gasseri 0.994 | Lactobacillus paracasei 1.02 | Odoribacter splanchnicus 1.01 | [2] 1.04 | Parabacteroides merdae 1.02

CS(=O)(=O)c1ccc(C(=O)O)c(N)c1
inactive: Coprococcus comes 1.05 | Escherichia coli ED1a 1.02 | Escherichia coli IAI1 1.01 | Eubacterium rectale 1.05 | [1] 1.08 | Lactobacillus gasseri 1.13 | Lactobacillus paracasei 1 | Odoribacter splanchnicus 1.02 | [2] 1.04 | Parabacteroides merdae 1.01

Clc1ccc(CSc2ccc(Cl)cc2)cc1
inactive: Coprococcus comes 1.03 | Escherichia coli ED1a 1 | Escherichia coli IAI1 0.989 | Eubacterium rectale 1.05 | [1] 1.07 | Lactobacillus gasseri 0.98 | Lactobacillus paracasei 1.02 | Odoribacter splanchnicus 1.07 | [2] 1 | Parabacteroides merdae 0.979

COc1nc(N)nc(NC(C)(C)C)n1
inactive: Coprococcus comes 1.03 | Escherichia coli ED1a 1 | Escherichia coli IAI1 0.98 | Eubacterium rectale 0.976 | [1] 0.964 | Lactobacillus gasseri 0.933 | Lactobacillus paracasei 1.02 | Odoribacter splanchnicus 1.07 | [2] 1 | Parabacteroides merdae 1.02

ClC(COCC(Cl)C(Cl)(Cl)Cl)C(Cl)(Cl)Cl (stereo not given)
inactive: Coprococcus comes 0.976 | Escherichia coli ED1a 1.01 | Escherichia coli IAI1 0.983 | Eubacterium rectale 0.92 | [1] 0.992 | Lactobacillus gasseri 1.11 | Lactobacillus paracasei 1.08 | Odoribacter splanchnicus 0.971 | [2] 0.98 | Parabacteroides merdae 0.932

COC(=O)c1csc(C)c1S(=O)(=O)NC(=O)n1nc(OC)n(C)c1=O
inactive: Coprococcus comes 1.01 | Escherichia coli ED1a 1 | Escherichia coli IAI1 0.971 | Eubacterium rectale 1.11 | [1] 0.942 | Lactobacillus gasseri 0.805 | Lactobacillus paracasei 0.993 | Odoribacter splanchnicus 0.982 | [2] 0.801 | Parabacteroides merdae 0.99

CC(C)(c1ccc(O)cc1)c1ccc(O)cc1
inactive: Coprococcus comes 1.01 | Escherichia coli ED1a 0.994 | Escherichia coli IAI1 0.989 | Eubacterium rectale 1.04 | [1] 1.1 | Lactobacillus gasseri 1 | Lactobacillus paracasei 1.04 | Odoribacter splanchnicus 1.07 | [2] 1.38 | Parabacteroides merdae 1.07

CCC/C(=N\OCC(C)Oc1ccc(Cl)cc1)C1=C(O)CC(C2CCCSC2)CC1=O (stereo not given)
inactive: Coprococcus comes 0.979 | Escherichia coli ED1a 0.98 | Escherichia coli IAI1 0.987 | Eubacterium rectale 0.906 | [1] 0.913 | Lactobacillus gasseri 1.02 | Lactobacillus paracasei 0.706 | Odoribacter splanchnicus 1.07 | [2] 0.885 | Parabacteroides merdae 0.938
